Measurements from the antibiotic and cytotoxicity screens of Wong et al. (2023).
About 3,300 (8.5%) of roughly 39,000 compounds were called active. The full list was thinned out, with actives kept by preference.

Test system: HepG2
Experiment: cytotoxicity call (relative viability < 0.9)
Conditions: 10 µM

| Structure (SMILES) | cytotoxicity call |
| --- | --- |
| COc1ccc(NC(=O)Nc2ccc3c(c2)C(=O)N([C@@H](C)CO)C[C@@H](C)[C@H](CN(C)S(=O)(=O)c2c(C)noc2C)OCCCC[C@@H](C)O3)cc1 | inactive |
| CC(C)NC(=O)N(C)C[C@H]1Oc2c(NC(=O)NC3CCCCC3)cccc2C(=O)N([C@@H](C)CO)C[C@H]1C | inactive |
| C[C@@H]1CCCCO[C@@H](CN(C)S(=O)(=O)c2ccc(Cl)cc2)[C@H](C)CN([C@H](C)CO)C(=O)c2cc(NS(=O)(=O)c3ccccc3)ccc2O1 | active |
| C[C@@H]1CCCCO[C@@H](CN(C)C(=O)NC2CCCCC2)[C@@H](C)CN([C@@H](C)CO)C(=O)c2cc(NS(=O)(=O)c3ccc(F)cc3)ccc2O1 | inactive |
| CCN(CC)C(=O)c1ccc[n+](CC(N)=O)c1 | inactive |
| C[C@@H]1CCCCO[C@@H](CN(C)S(=O)(=O)c2ccc(F)cc2)[C@@H](C)CN([C@H](C)CO)C(=O)c2cc(NC(=O)Nc3ccc(F)cc3)ccc2O1 | inactive |
| COc1ccc([Si](C)(C)[C@@H]2[C@@H](CCO)O[C@]3(C(=O)N(Cc4ccccc4)c4ccc(N5CCCCC5=O)cc43)[C@H]2C)cc1 | inactive |
| C[C@@H]1CCCCO[C@@H](CN(C)C(=O)C2CCCCC2)[C@H](C)CN([C@H](C)CO)C(=O)c2cc(NC(=O)Nc3cccc4ccccc34)ccc2O1 | inactive |
| C[C@@H]1CN([C@@H](C)CO)C(=O)CCCn2cc(nn2)CO[C@H]1CN(C)S(=O)(=O)c1ccccc1C#N | inactive |
| C=CC(C1=CC(=O)C(OC)=CC1=O)c1ccc(O)cc1 (centres undefined) | active |
| COc1ccc(S(=O)(=O)Nc2ccc3c(c2)CC(=O)N([C@H](C)CO)C[C@@H](C)[C@@H](CN(C)C)O3)cc1 | active |
| C[C@@H]1CN([C@H](C)CO)C(=O)c2cccc(NC(=O)CCCCCC(=O)Nc3ccccc3N)c2O[C@@H]1CN(C)Cc1ccccc1 | inactive |
| C[C@H](CO)N1C[C@H](C)[C@H](CN(C)Cc2ccc(C(F)(F)F)cc2)Oc2c(NC(=O)Nc3ccc(C(F)(F)F)cc3)cccc2C1=O | inactive |
| Cc1cc(C(=O)Nc2cccc3c2O[C@H](CN(C)Cc2ccc(C(=O)O)cc2)[C@H](C)CN([C@@H](C)CO)C3=O)n(C)n1 | inactive |
| C[N+](C)(C)CCCC[C@@H]1NC(=O)[C@H]2C[C@@H](C(=O)NCCCCCCN)[C@@H](c3ccc(O)cc3)N2C1=O | inactive |
| C[C@H]1CN([C@@H](C)CO)C(=O)c2cc(NC(=O)NC3CCCCC3)ccc2O[C@H]1CN(C)Cc1ccc(-c2ccccc2)cc1 | inactive |
| CO[C@H]1O[C@H](COC(=O)NCCCCCC(=O)NO)[C@H](OC(=O)Nc2ccccc2)[C@H](OC(=O)Nc2ccccc2)[C@H]1OC(=O)Nc1ccccc1 | inactive |
| C[C@@H]1CCCCO[C@H](CN(C)Cc2ccc(C(F)(F)F)cc2)[C@H](C)CN([C@H](C)CO)C(=O)c2cc(NS(=O)(=O)c3ccccc3)ccc2O1 | inactive |
| C[C@H](CO)N1C[C@H](C)[C@@H](CN(C)C(=O)Nc2ccc(C(F)(F)F)cc2)OCCCC[C@H](C)Oc2ccc(NS(=O)(=O)c3ccc(Cl)cc3)cc2C1=O | active |
| C[C@H](CO)N1C[C@H](C)[C@@H](CN(C)CC2CCCCC2)OCCCC[C@H](C)Oc2ccc(NC(=O)Nc3ccc(F)cc3)cc2C1=O | active |

| Structure (SMILES) | cytotoxicity call |
| --- | --- |
| C[C@@H]1CN([C@@H](C)CO)C(=O)Cc2cc(NC(=O)Cc3cn(C)c4ccccc34)ccc2O[C@H]1CN(C)Cc1ccc(Oc2ccccc2)cc1 | active |
| C[C@@H]1CN([C@@H](C)CO)C(=O)c2cc(NC(=O)CCC(F)(F)F)ccc2O[C@@H](C)CCCCO[C@@H]1CN(C)Cc1ccc(C(F)(F)F)cc1 | inactive |
| O=C(C[C@H]1CC[C@H]2[C@@H](COC[C@@H](O)CN2S(=O)(=O)c2ccccc2)O1)NCCN1CCCC1 | inactive |
| C[C@H]1CCCCO[C@H](CN(C)C(=O)Nc2ccc3c(c2)OCO3)[C@@H](C)CN([C@@H](C)CO)C(=O)c2cc(NS(=O)(=O)c3ccc(F)cc3)ccc2O1 | inactive |
| C[C@@H]1CN([C@@H](C)CO)C(=O)Cc2cc(NC(=O)Cc3ccccc3)ccc2O[C@@H]1CN(C)S(=O)(=O)c1cccs1 | active |
| CN(C)CC(=O)N[C@@H]1CC[C@H](CCNS(=O)(=O)c2ccccc2)O[C@H]1CO | inactive |
| C[C@@H]1CN([C@@H](C)CO)C(=O)Cc2cc(NC(=O)C3CCCCC3)ccc2O[C@@H]1CN(C)S(C)(=O)=O | inactive |
| C[C@H]1CCCCO[C@H](CN(C)C(=O)CCC(F)(F)F)[C@@H](C)CN([C@@H](C)CO)C(=O)c2cc(NC(=O)Cc3ccccc3)ccc2O1 | active |
| COc1cccc(C#Cc2ccc3c(c2)O[C@@H](CN(C)C(C)=O)[C@H](C)CN([C@@H](C)CO)S3(=O)=O)c1 | inactive |
| C[C@@H]1CN([C@H](C)CO)C(=O)c2cc(N(C)C)ccc2O[C@@H](C)CCCCO[C@@H]1CN(C)C(=O)Nc1ccc(C(F)(F)F)cc1 | inactive |
| O=C(C[C@@H]1C[C@H]2c3cc(NS(=O)(=O)c4ccc(F)cc4)ccc3O[C@H]2[C@H](CO)O1)NCCc1ccccc1 | inactive |
| Cc1cn(Cc2ccccc2)c(=O)[nH]c1=O | inactive |
| C[C@H](CO)N1C[C@H](C)[C@@H](CN(C)Cc2ccc3c(c2)OCO3)OCCCC[C@H](C)Oc2ccc(NC(=O)Nc3ccccc3)cc2C1=O | inactive |
| C[C@H](CO)N1C[C@H](C)[C@@H](CN(C)Cc2ccc(Oc3ccccc3)cc2)Oc2c(NC(=O)Nc3ccccc3)cccc2C1=O | inactive |
| O=c1ccc(=O)n(CCO)[nH]1 | inactive |
| C[C@@H]1CCCCO[C@@H](CN(C)Cc2ccccc2)[C@@H](C)CN([C@H](C)CO)C(=O)c2cc(NC(=O)Nc3ccc(F)cc3)ccc2O1 | inactive |
| COc1ccc2c3c(n(c2c1)C)[C@H](CO)N(C[C@]13CCN(CC1)C(=O)C1CCOCC1)C(=O)C1CCOCC1 | inactive |
| C[C@H]1CN([C@@H](C)CO)C(=O)c2cccc(NS(=O)(=O)c3cn(C)cn3)c2O[C@@H]1CN(C)CC1CC1 | inactive |
| COc1ccc(NC(=O)Nc2ccc3c(c2)C(=O)N([C@H](C)CO)C[C@H](C)[C@@H](CN(C)Cc2ccc(C(F)(F)F)cc2)OCCCC[C@@H](C)O3)cc1 | inactive |
